Data on 28 compounds can be found in PubChem BioAssay (Tox21).

A short description of experiment [1]: qHTS assay for small molecule agonists of the p53 signaling pathway (AID 651631; calls by dose curve; note: nearly all actives have a fitted effect of over 15% in size; note: potency is the fitted concentration of half-maximal effect). In a few lines: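 Readout was fluorescence from the LiveBLAzer FRET substrate, applied for 2 h at room temperature after 16 h compound exposure at 37 °C. Cells were the p53RE-bla HCT-116 line, with beta-lactamase driven by p53 response elements.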
The nature of experiment [2]: qHTS assay for small molecules that induce genotoxicity in human embryonic kidney cells expressing luciferase-tagged ATAD5 (AID 651632). Note: nearly all actives have a fitted effect of over 15% in size. A digest of the protocol:
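Quantitative HTS in HEK293T expressing luciferase-tagged ATAD5, whose levels rise upon DNA damage. Exposure ran 16 hr at 37C and 5% CO2, with luminescence read 30 min after Amplite addition at room temperature.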
A general note: Quantitative high-throughput screening tests each substance at several concentrations.

Experiment [3] is described as follows: qHTS assay for small molecule agonists of the p53 signaling pathway - cell viability (AID 651633; calls by dose curve; note: nearly all actives have a fitted effect of over 30% in size; note: potency is the fitted concentration of half-maximal effect; for activity change, negative = cytotoxicity: series mostly up to about 83 µM). A digest of the protocol:
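Viability counter-read: CellTiter-Glo luminescence (30 min, room temperature) in the same p53RE-bla plates. These plates had been exposed to compounds for 16 h at 37 C.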

The nature of experiment [4]: qHTS assay for small molecules that induce genotoxicity in human embryonic kidney cells expressing luciferase-tagged ATAD5 - cell viability (AID 651634; calls by dose curve; note: nearly all actives have a fitted effect of over 25% in size; note: potency is the fitted concentration of half-maximal effect). In a few lines:
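After 15.5 hr incubation with compound at 37C, 5% CO2, HEK293T ATAD5-luciferase cells received CellTiter-Fluor reagent; fluorescence intensity was quantified following 30 min at 37C.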

Experiment [5] is described as follows: qHTS assay for small molecule disruptors of the mitochondrial membrane potential - cell viability (AID 720634; calls by dose curve;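 note: human HepG2 liver cancer cells; series mostly up to about 83 µM; nearly all actives have a fitted effect of over 20% in size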). In a few lines:
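ATP-based luminescent viability readout (CellTiter-Glo, 30 min, room temperature) in HepG2 cells multiplexed with the m-MPI membrane potential dye; compound exposure lasted 1 hr at 37 C.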

The nature of experiment [6]: qHTS assay for small molecule disruptors of the mitochondrial membrane potential (AID 720635). Note: potency is the fitted concentration of half-maximal effect. In a few lines:
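Mitochondrial membrane potential tracked with Mito-MPS dye, red aggregates (ex 540/em 590 nm) against green monomers (ex 490/em 535 nm). Compound treatment 1 hr at 37C, dye 30 min in HepG2.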

Experiment [7] is described as follows: qHTS assay to test for compound auto fluorescence at 590 nm (red) in HepG2 cells (AID 720674). A digest of the protocol: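 1 hr compound incubation on HepG2 cells, 37 C, 5% CO2; plate read ex 540 nm / em 590 nm; intensities reported as Rose Bengal sodium equivalents.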
Experiment [8] in a line: qHTS assay to test for compound auto fluorescence at 535 nm (green) in HepG2 cells (AID 720675).
A short description of experiment [9]: qHTS assay to test for compound auto fluorescence at 460 nm (blue) in HEK293 cells (AID 720678). In a few lines: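 HEK293 cells (2,000 per well, medium with 10% dialyzed FBS) attached for 4-5 hr at 37C, then received compound and stood overnight at 37C, 5% CO2. Blue fluorescence was read at Ex/Em 405/460 nm and expressed relative to triamterene.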
Experiment [10] can be described thus: qHTS assay to test for compound auto fluorescence at 590 nm (red) in HEK293 cells (AID 720679). A digest of the protocol:
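HEK293 cells (2,000/well, medium with 10% dialyzed FBS) attached for 4-5 hr at 37C, received 23 nL compound and were incubated overnight at 37C, 5% CO2. Red fluorescence was then read at 540/590nm Ex/Em, referenced to Rose Bengal sodium.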

Values joined by “and” are separate entries in the source; they are usually repeats but may differ in a detail not shown here. Equal entries are not always repeated. Results filed as inconclusive are left out. More than one record can exist for a structure, and the calls need not agree. Active and inactive are the calls of the source. Unless noted, calls come from the whole dose curve; as a rule, active = well fitted curve in the direction sought with a large enough effect in the repeat runs; inconclusive = weak or mixed curves; inactive = no such curve, though single readings can be large; an effect the other way counts as inactive or inconclusive.
% is set by controls: 0 for no effect and ±100 for the full control effect.

Consider `N[C@@H](Cc1cc(I)c(Oc2ccc(O)c(I)c2)c(I)c1)C(=O)O`, for which the Potency result in [1], in experiment [2], in experiment [3], in experiment [4], in [5] and in experiment [9] was “inactive” each time. Further, in [6], the Potency is 23.7 µM (active). The compound was called inactive in experiment [7], in experiment [8] and in experiment [10].

For the compound `CCCCCCCCC(=O)O`, the Potency result in experiment [1], in [2], in [3], in experiment [4], in experiment [5] and in experiment [6] was “inactive” each time. Moreover, the Potency result in [9] is “inactive”. The compound was called inactive in experiment [7], in experiment [8] and in experiment [10].

With `Clc1cccc(Cl)c1NC1=NCCN1`, the Potency entry in [1], in [3], in experiment [4], in experiment [5], in [6] and in experiment [9] was “inactive” each time. In addition, the compound was classed as inactive in [7], in experiment [8] and in [10].

`Nc1cccc(N)n1`: the Potency result in [2], in [4], in experiment [5] and in experiment [9] was “inactive” throughout. Besides, the Potency in experiment [6] was 14.8 µM (active) and 48.6 µM (active). The outcome in experiment [7], in experiment [8] and in [10] was inactive.

Turning to `CN1Cc2c(N)cccc2C(c2ccccc2)C1` (stereo not drawn), the Potency result in experiment [2], in [4], in experiment [5], in [6] and in experiment [9] was “inactive” throughout. Besides, the call in [7], in [8] and in [10] was inactive.

For the compound `COc1ccc2cc3[n+](cc2c1OC)CCc1cc2c(cc1-3)OCO2`, the Potency in [1] is 61.6 µM (active); in experiment [3], “inactive and 30.9 µM (active)”; in experiment [6] it was 1.68 µM (active) and 870 nM (active). Also, the Potency result in experiment [2], in [5] and in [9] was “inactive” throughout. Besides, the outcome in experiment [7], in [8] and in [10] was inactive.

For the compound `OC1CCCCC1`, the Potency entry in experiment [1], in experiment [2], in experiment [3], in experiment [4] and in [9] was “inactive” throughout. Further, the result in experiment [7], in experiment [8] and in [10] was inactive.

Turning to `CCCOCC(C)O` (stereo not drawn), the Potency result in experiment [2], in [3], in experiment [4], in [5] and in experiment [9] was “inactive” in each case. Further, the Potency in [6] was 54.5 µM (active) and inactive. Also, the call in experiment [7], in experiment [8] and in [10] was inactive.

As to `C=CC(=O)NCOCCCC`, the Potency result in [2], in experiment [3], in experiment [4], in [5], in [6] and in [9] was “inactive” throughout. Moreover, the call in [7], in experiment [8] and in [10] was inactive.

`N#CCC(=O)O`: the Potency result in experiment [1], in experiment [2], in experiment [3], in experiment [4] and in [9] was “inactive” each time. Also, the call in experiment [7], in experiment [8] and in experiment [10] was inactive.

On to `OCC(CO)(CO)CO`, for which the Potency result in experiment [2], in experiment [3], in experiment [4], in experiment [5], in experiment [6] and in experiment [9] was “inactive” in each case. Further, the call in experiment [7], in experiment [8] and in experiment [10] was inactive.

Turning to `O=C(NCC1CCCCN1)c1cc(OCC(F)(F)F)ccc1OCC(F)(F)F` (stereo not drawn), the Potency entry in experiment [1], in [3], in experiment [5], in experiment [6] and in experiment [9] was “inactive” each time. The call in [7], in experiment [8] and in [10] was inactive.

In the case of `C[n+]1ccn(CCO)c1`, the Potency entry in experiment [2], in [3], in [4], in experiment [5], in experiment [6] and in experiment [9] was “inactive” in each case. For the same compound, the compound was called inactive in experiment [7], in experiment [8] and in experiment [10].

Turning to `CC(CN1c2ccccc2Sc2ccccc21)N(C)C` (stereo not drawn), the Potency entry in experiment [2], in experiment [3], in experiment [4], in [5] and in experiment [9] was “inactive” in each case. The call in [7], in [8] and in experiment [10] was inactive.

Consider `Cc1cccc(C)c1[N+](=O)[O-]`, for which the Potency entry in experiment [3], in experiment [4], in experiment [5], in [6] and in experiment [9] was “inactive” in each case. Also, the outcome in experiment [7], in [8] and in experiment [10] was inactive.

`C=C1C[C@]23C[C@@]1(O)CC[C@H]2[C@@]12C=C[C@H](O)[C@@](C)(C(=O)O1)[C@H]2[C@@H]3C(=O)O`: the Potency result in experiment [2], in [3], in experiment [4], in experiment [5], in [6] and in experiment [9] was “inactive” each time. In addition, the call in experiment [7], in experiment [8] and in experiment [10] was inactive.

For `CC[N+](CC)(CC(=O)Nc1c(C)cccc1C)Cc1ccccc1`, the Potency entry in experiment [2], in [3], in [4], in experiment [5] and in experiment [9] was “inactive” each time. The call in experiment [7], in experiment [8] and in [10] was inactive.

Consider `CS(=O)(=O)c1ccc(Cl)cc1`, for which the Potency entry in experiment [3], in experiment [4], in [5], in experiment [6] and in experiment [9] was “inactive” in each case. Also, the outcome in experiment [7], in experiment [8] and in experiment [10] was inactive.

On to `NC1CCCCC1N` (stereo not drawn), for which the Potency result in [1], in experiment [3], in [4] and in experiment [9] was “inactive” throughout. The result in experiment [7], in experiment [8] and in experiment [10] was inactive.

On to `COc1cc(NC(=O)CC(C)=O)c(OC)cc1Cl`, for which the Potency result in [2], in experiment [3], in experiment [4], in experiment [5], in experiment [6] and in experiment [9] was “inactive” in each case. For the same compound, the compound was called inactive in [7], in [8] and in experiment [10].

For `C=CC(C)(C)C`, the Potency result in [1], in experiment [2], in [3], in experiment [4], in [5] and in experiment [9] was “inactive” each time. Further, the call in experiment [7], in experiment [8] and in [10] was inactive.

As to `O=c1c(O)c(-c2ccc(O)c(O)c2)oc2cc(O)cc(O)c12`, the Potency in [1] is 49 µM (active); in [4], 54.5 µM (active). Also, the Potency result in experiment [2], in experiment [3], in experiment [5] and in experiment [9] was “inactive” each time. Besides, the compound was classed as inactive in experiment [7], in experiment [8] and in [10].

In the case of `COC(=O)/C=C\C(=O)OC`, the Potency result in [1], in experiment [2], in experiment [3], in experiment [4], in experiment [5] and in experiment [9] was “inactive” in each case. The result in experiment [7], in [8] and in experiment [10] was inactive.

For the compound `CCCCCCCCCCCC(=O)N(C)CC(=O)O`, the Potency entry in experiment [2], in experiment [4], in [5] and in experiment [9] was “inactive” throughout. Moreover, in experiment [3], the activity change, negative = cytotoxicity was 23.9% [at 8.08 µM] (inactive). For the same compound, the ratio activity, negative = MMP loss in [6] was 7.77% [at 8.08 µM] (inactive). The result in experiment [7], in experiment [8] and in experiment [10] was inactive.

For the compound `CC(COCC(C)OC(=O)c1ccccc1)OC(=O)c1ccccc1` (stereo not drawn), the Potency entry in [2], in experiment [3], in experiment [4], in experiment [5], in experiment [6] and in [9] was “inactive” each time. Further, the outcome in [7], in experiment [8] and in [10] was inactive.

`CO[Si](CCCNCCN)(OC)OC`: the Potency entry in experiment [2], in [3], in [4], in experiment [5], in experiment [6] and in experiment [9] was “inactive” each time. For the same compound, the outcome in [7], in [8] and in experiment [10] was inactive.

`NCCNCCNCCN`: the Potency entry in experiment [1], in [3], in experiment [4], in experiment [5], in experiment [6] and in experiment [9] was “inactive” in each case. Besides, the outcome in experiment [7], in experiment [8] and in experiment [10] was inactive.

Regarding `CC(C)(CO)CO`, the Potency entry in experiment [1], in [2], in experiment [3], in experiment [4], in experiment [5] and in experiment [9] was “inactive” in each case. Moreover, the compound was classed as inactive in [7], in experiment [8] and in [10].
